KCNQ2 block = rat KCNQ2 potassium channel inhibitors, primary screen, cell-based, CHO-K1, FluxOR thallium flux, B-score | Potassium voltage-gated channel subfamily KQT member 2 (Rattus norvegicus), O88943 | 20 min; stronger effect = lower value | B-score at 10 µM | actives 1.1% (n = 310,000) | AID 2156, 2009;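 active means fluorescence ratio B-score at most minus 3 library SDs, with starting brightness B-score within 2 library SDs, cut at about -5.5 in these data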
KCNQ2 pot = potentiators of rat KCNQ2 potassium channel. CHO-K1 KCNQ2, FluxOR thallium flux fluorescence; stronger effect = higher value. actives 0.54% (n = 310,000). AID 2239, 2010. Potassium voltage-gated channel subfamily KQT member 2 (Rattus norvegicus), O88943. B-score at 10 µM;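 active means fluorescence ratio B-score at least 3 SD of library B-scores, with initial fluorescence B-score within 3 of them, cut at about 5.3 in these data; same plate scores as AID 2156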;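 further: B-score of peak minus minimum over baseline fluorescence ratio after K+ and Tl+ stimulus; positive B-score means potentiation of KCNQ2 with more thallium influx and brighter signal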
KCNQ2 inh conf = rat KCNQ2 potassium channel inhibitors, confirmation, cell-based, thallium flux; AID 493025, 2011; activity change, negative = inhibition, % at 10 µM; actives 57% (n = 1,000); KCNQ2-expressing cells, inhibition; stronger effect = lower value; shares compounds with KCNQ2 block;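 further: 0% = vehicle wells and values are ratio percent relative to vehicle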
KCNQ1 spec = human KCNQ1 channel inhibition, counter-screen for KCNQ2 inhibitor project, cell-based, FluxOR thallium flux. shares compounds with KCNQ2 block. KCNQ1-expressing cells, FluxOR thallium flux fluorescence; stronger effect = lower value. activity change, negative = inhibition, % at 10 µM. actives 15% (n = 1,000). AID 493026, 2011;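 active means activity change at least 3 SD of negative controls below their mean in both duplicate wells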;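 further: CHO cells stably transfected with KCNQ1 and depolarized by potassium stimulus; peak minus minimum fluorescence over baseline after thallium addition; 0% = vehicle negative control and -100% = blank without thallium stimulus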
Target sequence (P51787 whole entry, looked up): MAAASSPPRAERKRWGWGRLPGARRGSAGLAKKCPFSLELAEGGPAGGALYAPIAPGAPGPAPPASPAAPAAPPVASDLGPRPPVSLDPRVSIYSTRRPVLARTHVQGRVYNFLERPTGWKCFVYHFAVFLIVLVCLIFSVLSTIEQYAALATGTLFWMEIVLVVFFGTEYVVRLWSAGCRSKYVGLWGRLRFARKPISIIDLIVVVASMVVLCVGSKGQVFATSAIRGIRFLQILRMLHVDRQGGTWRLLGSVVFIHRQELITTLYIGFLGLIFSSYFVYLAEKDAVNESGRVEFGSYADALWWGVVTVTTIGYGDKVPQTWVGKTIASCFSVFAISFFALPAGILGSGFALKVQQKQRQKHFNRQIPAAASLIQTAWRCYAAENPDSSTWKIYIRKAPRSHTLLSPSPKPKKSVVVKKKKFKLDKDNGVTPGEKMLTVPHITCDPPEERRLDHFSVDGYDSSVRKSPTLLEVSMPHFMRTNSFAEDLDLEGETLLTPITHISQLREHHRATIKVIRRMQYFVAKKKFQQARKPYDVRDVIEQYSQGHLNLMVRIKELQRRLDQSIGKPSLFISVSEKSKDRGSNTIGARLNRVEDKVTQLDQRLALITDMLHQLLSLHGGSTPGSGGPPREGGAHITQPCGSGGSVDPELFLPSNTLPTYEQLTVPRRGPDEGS
CHO parental ctr = thallium flux change in parental CHO cells, counter-screen for KCNQ2 inhibitor project | activity change, % at 10 µM | stronger effect = lower value | shares compounds with KCNQ2 block | actives 14% (n = 1,000);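 further: 0% = vehicle negative controls with stimulus buffer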
KCNQ2 inh confirm = rat KCNQ2 channel inhibitors, confirmation, cell-based, automated patch clamp, single concentration; shares compounds with KCNQ2 block; KCNQ2-expressing cells, automated patch clamp current; calls only at 10 µM; actives 49% (n = 550); AID 588531, 2011
* marks the source's active call; other numbers are inactive results; i = inactive; . = not tested or not shown; + = active, no number. This is a sample that favours compounds with a hit; in the whole collection about 1.6% have one here. Unless noted, how the calls were made is not given here.

SMILES	KCNQ2 block	KCNQ2 pot	KCNQ2 inh conf	KCNQ1 spec	CHO parental ctr	others
CCC(C)Sc1ccc(-c2nc3ccc(C)cn3c2NCc2ccccc2)cc1OC (configuration not stated)	i	.	.	.	.
Cc1ccc(OCC(O)CNC2CCCC2)c(C)c1 (configuration not stated)	i	.	.	.	.
CN(CC(=O)Nc1ccccc1Cl)C(=O)CN1C(=O)C2CCCCC2C1=O (configuration not stated)	i	1.4	.	.	.
CCOc1ccc(C(=O)NC2CCN(S(=O)(=O)c3ccccc3)CC2)cc1	i	.	.	.	.
Cc1ccc(CNCC(O)(c2ccc(F)cc2)c2ccc(F)cc2)cc1	i	.	.	.	.
O=C(O)c1cc(Cl)c(Cl)cc1C(=O)N(Cc1ccccc1)Cc1ccccc1	-7.5*	-7.5	-30%*	i	i	KCNQ2 inh confirm=+
CCOC(=O)Cn1c(CCC(=O)O)ccc1-c1ccc(F)cc1	-9.3*	-9.3	i	i	i
NS(=O)(=O)c1ccc(CNC(=O)c2cc(=O)[nH]c3ccccc23)cc1	i	1.1	.	.	.
CNc1[nH]c(=O)[nH]c(=O)c1N=Nc1cc(Cl)ccc1Cl	i	1.2	.	.	.
O=[N+]([O-])c1ccc(N2CCc3ccccc3C2)cc1	-7.1*	-7.1	i	i	i
Cc1ccccc1OCC(=O)Nc1ccccc1-c1ccccc1	-6.6*	-6.6	i	i	i
Cc1cc(C(=O)Nc2ccccc2Cl)c2ccccc2n1	-6.9*	-6.9	-31%*	i	i	KCNQ2 inh confirm=+
Cc1cc(CN2CCN(CCC#N)CC2)c(O)c(C2(C)CCCCC2)c1	-7.4*	-7.4	i	i	i
Cc1ccccc1CN1CCN(C(=O)CC(C)C)CC1	i	.	.	.	.
C=C(C)c1ccc(C(C)(C)NC(=O)N(Cc2ccccc2)Cc2ccco2)cc1	-6.9*	-6.9	-16%*	i	i	KCNQ2 inh confirm=i
CCN(Cc1ccccc1)C(=O)CCc1nnc(CCCc2ccccc2)o1	-10*	-10	-26%*	i	i	KCNQ2 inh confirm=+
O=c1ccc2cc(S(=O)(=O)Nc3ccc(Br)cc3)ccc2o1	i	1.1	.	.	.
COc1ccc(NC(=S)N(Cc2ccccn2)Cc2ccccc2Cl)cc1	-7.9*	-7.9	i	i	i
O=C(CCn1c(=O)[nH]c2ccsc2c1=O)N(CCc1ccccc1)Cc1ccccc1	-7.4*	-7.4	-26%*	i	i	KCNQ2 inh confirm=+
COc1ccc(OC)c(NC(=O)COc2coc(CN3CCc4ccccc43)cc2=O)c1	i	.	.	.	.
COc1ccc(CCc2nnc(NS(C)(=O)=O)s2)cc1	i	0.24	.	.	.
CCOc1ccc2nc(SCC(=O)Nc3ccc(S(=O)(=O)N4CCCC4)cc3)c(C)cc2c1	-8.5*	-8.5	i	i	i
Cc1oc(CC(C)C)cc1C(=O)Nc1cccc2ccccc12	-7.7*	-7.7	i	i	i
CCCCOc1cccc(OCCCC)c1C(=O)Nc1cc(C)on1	-9.7*	-9.7	-43%*	-34%*	-34%*	KCNQ2 inh confirm=+
COCCCNCCCOc1ccc(Cl)cc1Br	i	.	.	.	.
SMILES	KCNQ2 block	KCNQ2 pot	KCNQ2 inh conf	KCNQ1 spec	CHO parental ctr	others
Cc1c(NC(=S)NC(=O)c2ccc(Br)o2)c(=O)n(-c2ccccc2)n1C	i	.	.	.	.
COc1ccc(-c2cc(=O)c3cc(OC)ccc3o2)cc1	i	0.36	.	.	.
COc1cc(O)c(CCC(=O)c2ccc(OC)c(OC)c2)c(OC)c1	i	2.1	.	.	.
S=C(Nc1ccccc1Cl)NC1CC2CCCC(C1)N2C1CC1 (configuration not stated)	i	0.8	.	.	.
O=C(Nc1ccnn1C1CCN(C(=O)c2cc(Cl)ccc2F)CC1)C1CCOC1 (configuration not stated)	i	0.07	.	.	.
Cc1cccc(NC(=O)CSCC(=O)NCc2ccco2)c1	i	0.25	.	.	.
CCCn1c(=O)c(C(=O)NCc2ccccc2OC)c(O)c2ccccc21	-7.6*	-7.6	i	i	i
Cc1cc(Cl)c2oc(C(=O)N3CCN(c4cccc(C)n4)CC3)c(C)c2c1	i	.	.	.	.
COc1ccc(NC(=O)C(Cl)=C(Cl)Cl)cn1	i	.	.	.	.
Cc1ccccc1-n1ncc2c1CC(C)(C)CC2NC(=O)CCN1Cc2ccccc2C1=O (configuration not stated)	i	1.5	.	.	.
O=C(COC(=O)Cc1n[nH]c(=O)c2ccccc12)Nc1ccc(Cl)cc1F	i	.	.	.	.
Cc1ccc2cc(C(c3nnnn3C3CCCC3)N3CCOCC3)c(=O)[nH]c2c1C (configuration not stated)	-9.5*	-9.5	i	i	i
O=C(Nc1ccc2ccccc2c1)c1ccc(Cl)cc1Cl	i	0.71	.	.	.
Cc1ccc(C)c(N2CCN(C(=O)C(Cc3ccccc3)n3cccc3)CC2)c1 (configuration not stated)	-7*	-7	-24%*	i	i	KCNQ2 inh confirm=i
CC(C)Oc1ccc(CC2CCC(=O)N(C)C2=O)cc1 (configuration not stated)	i	0.39	.	.	.
CC1CCCN(C(=O)Cn2nnc(-c3ccccc3F)n2)C1 (configuration not stated)	i	0.57	.	.	.
COC(=O)CC(c1ccc(OC)c(OC)c1)c1ccc(OC)c(OC)c1	i	.	.	.	.
COc1cc(C#N)ccc1OC(=O)c1cccc(S(=O)(=O)N2CCN(C)CC2)c1	i	0.56	.	.	.
Cc1nn(-c2ccccc2)c(/N=C/c2ccccc2O)c1-c1ccccc1	-11*	-11	-43%*	-50%*	-43%*	KCNQ2 inh confirm=i
CCOC(=O)N1CCC(NC(=O)c2ccccc2C(=O)O)CC1	i	0.54	.	.	.
CCCCN(CCCNC(=O)Cn1nc(CC)n2c(cc3sc(C)cc32)c1=O)Cc1ccccc1	i	.	.	.	.
CCOC(=O)c1ccc(NC(=O)C2CC3CCC2C3)cc1 (configuration not stated)	i	1.3	.	.	.
CCn1ncc(S(=O)(=O)N2CCN(c3cccc(OC)c3)CC2)c1C	i	.	.	.	.
COc1ccc(CN2CCNC(=O)C2CC(=O)N2CCCN(C(C)=O)CC2)cc1OC (configuration not stated)	i	0.01	.	.	.
CN(c1cccc(NC(=O)c2ccc(Cl)c(S(=O)(=O)N3CCOCC3)c2)c1)S(C)(=O)=O	i	.	.	.	.
CC(=O)N1CCOc2ccc(S(=O)(=O)NCc3ccccc3Cl)cc21	i	.	.	.	.
